TRHR PAM: allosteric enhancers of human TRH receptor; TRHR cells, fluo-8 calcium fluorescence, EC20 TRH enhancement; enhancement, % at 2 µM; 360,000 tested, 0.66% active; in the data active means enhancement above about 30%; further: 0% is about no effect
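TRHR-expressing cells loaded with fluo-8 calcium dye were read kinetically (ex 480/em 530) during compound addition, then stimulated with an EC20 of TRH (10 nM final). Enhancement of the Gq-mediated intracellular calcium response was scored.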
TRHR ag: activates the human TRH receptor; P34981; TRHR cells, calcium flux fluo-8, FDSS agonist mode; activation, % at 2 µM; 360,000 tested, 0.18% active; AID 493084; further: 0% is about no effect
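Steps: seed TRHR cells overnight; add fluo-8 no-wash Ca dye, RT 30 min–1.5 h; record 10 s baseline; pin-transfer compounds; monitor fluorescence 1 cycle/s for the agonist window. Calcium increases flag candidate agonists.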
D1 potentiator: potentiators of human D1 dopamine receptor; potentiation, % at 10 µM; 360,000 tested, 0.036% active; HEK293 TREx D1 cells, calcium flux, dopamine EC20 potentiation; in the data active means potentiation above about 30%; further: 0% is about no effect
Target sequence (P21728 whole entry, looked up): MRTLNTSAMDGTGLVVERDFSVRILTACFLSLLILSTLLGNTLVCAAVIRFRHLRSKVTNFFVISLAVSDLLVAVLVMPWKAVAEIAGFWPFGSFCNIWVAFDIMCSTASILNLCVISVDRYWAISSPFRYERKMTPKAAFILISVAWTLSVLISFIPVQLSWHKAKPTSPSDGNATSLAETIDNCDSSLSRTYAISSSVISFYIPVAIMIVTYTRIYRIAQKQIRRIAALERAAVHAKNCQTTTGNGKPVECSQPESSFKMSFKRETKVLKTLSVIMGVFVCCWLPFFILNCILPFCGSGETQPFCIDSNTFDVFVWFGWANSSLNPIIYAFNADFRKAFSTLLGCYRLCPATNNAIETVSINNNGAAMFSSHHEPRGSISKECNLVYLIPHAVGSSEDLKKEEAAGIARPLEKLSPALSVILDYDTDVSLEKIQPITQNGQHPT
D1 antag: antagonists of human D1 dopamine receptor. HEK293 TREx D1 cells, calcium flux, dopamine EC80; stronger effect = lower value. AID 504652. P21728. 360,000 tested, 3.2% active. activity change, negative = inhibition, % at 10 µM; in the data active means activity change below about -30%; further: on the % scale 0 is the no-effect control and ±100 the full control effect
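Inducible Hek293 Trex D1 cells (tetracycline, overnight, 30 C). Calcium dye 30–90 min RT. Antagonist mode: EC80 dopamine added after 180 s compound read.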
D1 agonist: activates the human D1 dopamine receptor; HEK293 T-REx D1 cells, calcium flux, agonist mode; 360,000 tested, 1% active; P21728; activation, % at 2 µM; further: 0% is about no effect
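Agonism was scored from calcium flux recorded over 180 s (1 read/s) after pintool compound addition, following a 10-cycle baseline. Cells were inducible force-coupled HEK293 TREx D1, plated overnight at 30 C and loaded with no-wash calcium dye.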
* = called active by the depositor; . = no result shown. Rows were chosen to be rich in hits. Some 4.7% of all compounds tested hit in one or more screens of this group. Unless noted, no stated cut-off is given here; in the data, active means activation above about 30%; inactive means the rest.

SMILES	TRHR PAM	TRHR ag	D1 potentiator	D1 antag	D1 agonist
CCCCC1OC2(C)OC(=N)C1(C#N)C(C#N)(C#N)C2c1ccccc1 (configuration not stated)	6.6	0.7	1.9	9.5	2.2
Cc1ccc(Cl)cc1N1CCN(C(=O)c2ccc(C)c(-n3c(C)nc4cccnc43)c2)CC1	0.3	-1.0	2.8	-32.3*	69.4*
Cc1c(Cl)cccc1NC(=O)COCc1cc(-c2ccc3c(c2)OCO3)on1	9.8	0.7	4.7	-2.5	13.2
CNC(=S)N/N=C1\C(=O)c2cccc3cccc1c23	0.1	-0.4	0.5	-46.4*	0.5
Cc1cccc(Nc2ncnc3c2cnn3C)c1C	-5.4	-0.5	-0.3	-9.9	-4.3
Cc1c(C(=O)Nc2cc(F)cc(F)c2)cnn1-c1ccccc1	37.2*	1.5	-8.0	-32.4*	5.7
CCOC(=O)c1c(C)oc2nc(C)nc(NCCCN3CCN(c4cccc(C)c4)C(C)C3)c12 (configuration not stated)	37.7*	-1.1	-1.5	-6.2	0.2
CCOc1ccc(N2C(=O)C3C(c4ccccc4)=NN(c4ccccc4)C3C2=O)cc1 (configuration not stated)	6.1	0.6	0.1	-5.5	4.2
FC(F)(F)c1cnc(NNC(=S)Nc2ccccc2Cl)c(Cl)c1	2.0	5.7	-4.7	-33.4*	26.3
Cn1cc(CN2CCC(CO)(CCCc3ccccc3)CC2)c(-c2ccccc2)n1	-8.2	-1.2	-4.9	-1.5	47.0*
Cc1cccc(NC(=O)C(C)N2C(=O)c3ccccc3S2(=O)=O)n1 (configuration not stated)	0.5	0.0	0.7	2.0	1.6
CC(C)(C)c1cc(C(=O)NCc2ccccc2)ccn1	-4.4	0.3	5.6	-32.1*	6.8
CCc1ccc2occ(CC(=O)Nc3ccccc3C(F)(F)F)c2c1	6.6	-1.1	-2.0	10.5	21.8
COc1ccc(CCNC(=O)c2cc(C)nc3c2c(C)nn3-c2ccccc2)cc1OC	-5.6	-1.9	1.1	-6.5	3.2
CCN1CCN(C(=O)CS(=O)(=O)Cc2nc(-c3ccc(C)cc3)oc2C)CC1	-2.1	-0.2	-6.7	-30.6*	1.7
CC(=O)Nc1ccc(NC(=O)c2cccc(Oc3ccccc3)c2)cc1	2.0	0.4	-5.0	1.0	2.3
COc1cc(OC)cc(C(=O)Nc2ccc(CN3CCCCC3)cc2)c1	15.5	0.1	-3.6	-6.6	0.6
O=[N+]([O-])c1cc(Cl)cc(/C=N/Nc2nc3ccccc3s2)c1O	-11.1	-1.0	-7.8	-49.5*	-1.2
COc1ccc(CCNC(=O)COC(=O)c2ccc(C)s2)cc1OC	-1.8	-0.1	-11.8	-33.4*	6.9
CNCc1c(OCc2ccccc2F)ccc2ccccc12	-1.1	-0.7	-2.9	-81.0*	38.6*
CCCn1c(C)cc(C(=O)CSc2nc3nc(C)cc(C)n3n2)c1C	4.5	0.4	-5.5	-49.4*	2.4
CCOC(=O)C1CCN(CC(C)(C)NS(=O)(=O)c2ccc(Cl)cc2)CC1	1.1	0.1	-11.6	-31.3*	1.8
Cc1c(C(=O)OC2CCCC2)[nH]c2c1C(=O)CC(c1ccc(C(C)(C)C)cc1)C2 (configuration not stated)	0.5	0.0	1.5	-31.0*	3.4
OCCN1CCN(CCCN2c3ccccc3Sc3ccc(Cl)cc32)CC1	1.0	1.8	-5.8	-83.1*	11.7
CCOc1ccc(S(=O)(=O)NCCc2c(C)[nH]c3c(Cl)cccc23)cc1C	-5.2	-0.6	-5.3	4.5	0.1
SMILES	TRHR PAM	TRHR ag	D1 potentiator	D1 antag	D1 agonist
Cc1ccc2c(c1)N(C(=O)CCC(=O)N1CCOCC1)CCO2	-1.8	-0.1	-10.2	-31.2*	2.6
O=C(COC(=O)CNC(=O)c1cccc([N+](=O)[O-])c1)Nc1nc2ccccc2s1	-3.2	0.2	-8.0	-8.0	3.5
Cc1ccc(-c2nnn(CC(=O)NC3CCN(Cc4ccccc4)CC3)n2)cc1	-10.0	-1.2	-6.2	-8.5	30.7*
CCOc1cc(CNc2ccc(S(N)(=O)=O)cc2)cc(Cl)c1OC	6.1	-0.5	1.8	-9.4	1.6
Cc1ccc(NC(=O)N(Cc2cc3cc(C)cc(C)c3[nH]c2=O)CC2COCCO2)cc1 (configuration not stated)	0.2	-0.9	1.0	-2.6	-0.7
CC1CCN(C(c2ccccc2)c2sc3nc(-c4ccco4)nn3c2O)CC1 (configuration not stated)	-3.5	-0.2	-0.3	.	-0.5
O=C(NNC(=O)C1CC2CCC1C2)c1sc2ccccc2c1Cl (configuration not stated)	-6.4	-1.4	-5.0	-34.1*	2.7
Cc1nc(-c2ccc(F)cc2)sc1CCNC(=O)c1cccs1	15.6	-1.2	-3.0	-64.4*	10.2
Cc1ccc(C(C)C)cc1NC(=O)Nc1ccc([N+](=O)[O-])cc1	-6.9	2.6	-14.4	-48.6*	16.8
CCOc1ccc(C2C(C(=O)Nc3ccc(C)cc3C)=C(C)Nc3c(C(=O)Nc4ccc(C)cc4)cnn32)cc1OC (configuration not stated)	-8.0	3.8	-1.9	2.7	2.3
CC(=O)c1ccc(Nc2cc(C)nc3ccccc23)cc1	-3.9	-0.2	0.8	6.6	0.3
O=C(NCCS(=O)(=O)c1ccc(Br)cc1)c1ccccc1	2.0	0.0	-2.9	-12.4	0.9
O=C(Nc1ccc(Br)cc1)c1ccco1	-0.1	-0.7	-9.3	-42.2*	-3.1
CC(C)Oc1ccc(CNC(=O)Cn2ncn3nc(-c4cccs4)cc3c2=O)cc1	4.5	-0.7	-0.3	-5.0	-0.3
O=C(CCn1cccn1)N1CCCC(N2CCN(c3cccc(C(F)(F)F)c3)CC2)C1 (configuration not stated)	34.2*	-0.2	1.7	7.2	2.3
COC(=O)CN(C(=O)CSc1nnc(-c2cccc(OC)c2)o1)c1ccc(OC)cc1	5.5	-0.1	2.6	0.4	2.8
COc1ccc(Cn2ccnc2SCC(=O)Nc2cc(C(F)(F)F)ccc2Cl)cc1	0.7	1.2	-3.0	-16.1	9.0
Cc1ccc2nc(CN3CCN(S(=O)(=O)c4ccc(F)cc4)CC3)oc2c1	1.6	-0.4	5.3	0.6	-1.0
C=CCOC(=O)C1=C(C)NC(SC)=C(C#N)C1c1cccs1 (configuration not stated)	-9.8	-0.7	-5.8	-20.1	-0.1
CSCCC(NS(=O)(=O)c1ccc2c(c1)oc(=O)n2C)C(=O)NCc1ccc(Cl)cc1 (configuration not stated)	-11.5	-0.3	-6.3	-3.9	-0.2
CCOc1ccccc1C(=O)NCC(c1cccs1)S(=O)(=O)c1ccc(F)c(C)c1 (configuration not stated)	-0.6	-0.2	0.8	1.9	1.9
Cc1ccc(C(=O)NCCC2=CCCCC2)cc1S(=O)(=O)N1CCCCC1	4.0	-0.1	-1.8	-7.9	14.7
Nc1c(C(=O)N/N=C/c2cccnc2)oc2nc(-c3ccco3)cc(-c3ccco3)c12	-11.9	2.6	-2.6	-31.0*	3.7
COc1ccc(N(CC(=O)NC2CCCCC2)C(=O)c2ccc(C)s2)cc1OC	31.8*	-1.0	-2.7	10.3	-0.7
COc1ccc(C(=O)N(C)CC2CCN(CCc3cccc(C(F)(F)F)c3)CC2)cc1C	1.1	-1.4	-1.9	-48.6*	11.1

High-throughput results as filed in PubChem.
